# Screen size: about 310,000 compounds; about 14,000 (4.5%) showed an effect of 50% or more. Effects have a minus sign here. This excerpt belongs to a sample that is enriched for strong results.
# Target: human ether-à-go-go-related gene (hERG) potassium channel (human, UniProt Q12809)
# Assay: primary screen, population patch clamp on CHO cells stably expressing hERG; higher = less effect of the substance
# 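Further: peak tail current of the secondary pulse compared with the same well before compound.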
# human ether-à-go-go-related gene (hERG) potassium channel, sequence (Q12809 whole entry, looked up): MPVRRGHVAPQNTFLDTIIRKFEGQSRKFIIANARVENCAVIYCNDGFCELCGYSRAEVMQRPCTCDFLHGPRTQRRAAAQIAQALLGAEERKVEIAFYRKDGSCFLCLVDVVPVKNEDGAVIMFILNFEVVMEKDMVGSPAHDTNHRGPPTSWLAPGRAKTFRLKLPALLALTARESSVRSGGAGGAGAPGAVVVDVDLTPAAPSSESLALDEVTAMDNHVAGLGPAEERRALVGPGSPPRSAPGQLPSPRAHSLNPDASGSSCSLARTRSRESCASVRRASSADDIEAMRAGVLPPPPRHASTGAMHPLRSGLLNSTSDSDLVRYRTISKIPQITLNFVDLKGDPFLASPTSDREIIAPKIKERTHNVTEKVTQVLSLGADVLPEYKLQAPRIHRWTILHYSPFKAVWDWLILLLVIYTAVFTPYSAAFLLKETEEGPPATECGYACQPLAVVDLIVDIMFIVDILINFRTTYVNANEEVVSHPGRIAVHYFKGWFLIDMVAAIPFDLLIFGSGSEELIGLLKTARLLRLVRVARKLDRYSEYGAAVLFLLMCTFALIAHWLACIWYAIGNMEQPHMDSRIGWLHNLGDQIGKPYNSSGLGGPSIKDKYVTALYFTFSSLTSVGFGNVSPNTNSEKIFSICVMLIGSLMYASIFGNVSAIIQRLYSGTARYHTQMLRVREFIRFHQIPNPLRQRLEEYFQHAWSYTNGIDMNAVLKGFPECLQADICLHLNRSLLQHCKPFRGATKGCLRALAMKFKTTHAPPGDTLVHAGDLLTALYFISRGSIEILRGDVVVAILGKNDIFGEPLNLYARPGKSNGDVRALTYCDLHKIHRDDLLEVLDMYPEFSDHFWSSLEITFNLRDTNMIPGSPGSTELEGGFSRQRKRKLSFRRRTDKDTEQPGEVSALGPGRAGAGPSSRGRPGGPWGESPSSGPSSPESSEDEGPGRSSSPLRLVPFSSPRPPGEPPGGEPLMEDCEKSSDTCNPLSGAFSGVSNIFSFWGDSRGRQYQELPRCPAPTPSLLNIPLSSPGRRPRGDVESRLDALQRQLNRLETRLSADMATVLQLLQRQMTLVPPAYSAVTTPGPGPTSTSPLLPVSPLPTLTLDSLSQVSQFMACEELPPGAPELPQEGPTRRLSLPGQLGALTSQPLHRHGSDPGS
row,SMILES,"hERG current change (%, negative = inhibition) at 10uM [%]"
1,N#CC1=C(Nc2ccccc2)SC=C(c2ccc(F)cc2)N=C1N1CCOCC1,-10.8
2,COc1cc(Nc2ccccn2)cc(C(=O)Nc2cccc(C(F)(F)F)c2)c1,-2.6
3,CCC(CC)c1nnc(NC(=O)c2cc(C(=O)OC)cc([N+](=O)[O-])c2)s1,7.7
4,COC(=O)[C@@]1(Cc2ccc(OC)cc2)[C@H]2c3cc(C(=O)N(C)C)n(CCc4ccc(OC)c(Br)c4)c3C[C@H]2CN1C(=O)c1ccccc1,11.4
5,CCOc1ccc(N2C(=O)CC(NCCc3ccc(S(N)(=O)=O)cc3)C2=O)cc1 (stereo not drawn),-22
6,O=C(CN1CCN(Cc2ccccc2)CC1)NC(c1ccccc1)c1ccccc1.O=C(O)C(=O)O,-59.8
7,COc1ccc(CN2CCN(Cc3ccc(C)cc3)CC2)c(OC)c1.O=C(O)C(=O)O,-70.3
8,O=C(COc1ccc(Cl)cc1)NC(=S)Nc1ccccc1N1CCOCC1,17.4
9,COc1ccc(-c2cc(C(=O)Nc3ccccc3O)c3ccccc3n2)cc1,13.1
10,CN(CCCNC(=O)CCC(=O)N1CCOc2ccccc21)Cc1ccccc1,-30.7
11,CCn1c(SCC(=O)N/N=C/c2ccccc2OCC(=O)O)nnc1-c1ccc(C)cc1,3.57
12,COc1ccc(C2CC(=O)C(C=NCCN3CCN(C(C)=O)CC3)=C(O)C2)cc1 (stereo not drawn),-1.68
13,CC(C)C[C@H]1C(=O)N2CCC[C@H]2[C@]2(O)O[C@](NC(=O)C3C=C4c5cccc6[nH]c(Br)c(c56)C[C@H]4N(C)C3)(C(C)C)C(=O)N12.CS(=O)(=O)O (stereo partly drawn),20.4
14,Cc1ccc(C(=O)C2CCN(C(=O)c3ccc(C)cc3)CC2)cc1,-36.8
15,O=C(C1CC1)N1CCN(c2ccc([N+](=O)[O-])cc2-n2cccc2)CC1,-31
16,COc1ccc2nc(C)cc(N3CCN(S(=O)(=O)c4ccccc4F)CC3)c2c1,-75.9
17,COc1ccc(NC(=O)CN2CCN(CC(=O)Nc3ccc(F)cc3)CC2)c(OC)c1,-80.4
18,CC(=O)c1oc2ccccc2c1NC(=O)CN1CCCCC1.Cl,7.19
19,Cc1cccc(C(=O)NCCN2CCN(c3ccccc3)CC2)c1.Cl,-37.1
20,O=C(CSc1nnc(Nc2ccccc2F)s1)Nc1cccc(S(=O)(=O)N2CCCCC2)c1,-6.58

row,SMILES,"hERG current change (%, negative = inhibition) at 10uM [%]"
1,Cc1ccc(C(=O)N2CCCCC2)cc1S(=O)(=O)N1CCCC1,5.55
2,CC(=C/c1ccco1)/C=N/NC(=O)CSc1nnc(SCc2ccc(C)cc2)s1,-3.37
3,Clc1cccc(N/N=C/c2ccncc2)c1,-10.2
4,Cc1cc(N/N=C/c2ccccc2F)c2ccccc2n1,9.06
5,COC(=O)c1cccc(C(=O)N2CCC(CO)(Cc3ccccc3Cl)CC2)c1,-23.1
6,COC(=O)C1=C(CCc2ccccc2)NC(=O)NC1c1ccc(Cl)cc1 (stereo not drawn),-9.59
7,Cc1ccc(NC(=O)C2=COCCO2)cc1S(=O)(=O)N1CCOCC1,-0.0399
8,Cc1cc(Cl)ccc1NC(=O)CN1CCCC1,27.1
9,CC(NC(=O)CCNC(=O)c1ccc(Br)cc1)c1ccc(-n2ccnc2)cc1 (stereo not drawn),-66.5
10,Cc1[nH]c2ccccc2c1C1(O)C(=O)N(C(C)C)c2ccccc21 (stereo not drawn),16.7
11,COc1cc2c(cc1OC)C(c1cccs1)N(C(=O)c1cccc(S(=O)(=O)N(C)C)c1)CC2 (stereo not drawn),-70.7
12,CC1CC(OCC(O)CN2CCOCC2)CC(C)(C)C1.Cl (stereo not drawn),1.1
13,O=C(CSCc1ccc(Cl)cc1)N1CCN(Cc2ccc3c(c2)OCO3)CC1,-48.2
14,N=c1c2c(-c3ccccc3)c(-c3ccccc3)n(Cc3ccco3)c2ncn1CCCO,-68.5
15,Cn1cccc1C(=O)OCc1csc(-c2ccccc2)n1,-20.9
16,Cc1ccc(C)c(NC(=O)CN(C)C(=O)c2cccc(S(=O)(=O)N3CCN(Cc4ccccc4)CC3)c2)c1,9.47
17,COc1ccc(C(CC(=O)Nc2cc([N+](=O)[O-])ccc2OC)c2ccccc2)cc1 (stereo not drawn),8.82
18,Cc1ccc(C(=O)N/C(=C\c2cn(C)c3ccccc23)C(=O)NCCCN2CCOCC2)cc1,0.137
19,O=C(Nc1cccc(F)c1)c1ccc2ncsc2c1,9.49
20,CC(C)CCn1c(=O)c2ccccc2n2c(CN3CCOCC3)nnc12,-11.9

row,SMILES,"hERG current change (%, negative = inhibition) at 10uM [%]"
1,CCN(CC)c1nc2ccccc2c(N)c1-c1ccccc1.O=C(O)C(=O)O,-77
2,Nn1c(SCC(=O)NCC2CCCO2)nnc1-c1ccc(OC(F)F)cc1 (stereo not drawn),-68.5
3,CC(C)C(=O)NC(c1ccccc1Cl)c1c(O)ccc2ccccc12 (stereo not drawn),7.79
4,CCCOC(=O)c1ccc(NC(=O)/C=C/c2cccs2)cc1,0.453
5,CCOC(=O)C1(Cc2ccccc2)CCN(Cc2cn[nH]c2-c2ccccc2)CC1,-28.8
6,COc1cccc2c(N/N=C/c3ccc(O)c(O)c3)cc(C)nc12,18.9
7,C(=N\N1CCN(Cc2cccc3ccccc23)CC1)/c1cccnc1,-1.95
8,O=C(Cc1ccccc1)N1CCN(C2CCCCCC2)CC1.O=C(O)C(=O)O,-19.2
9,Cl.OCCN(CCO)CC(O)CN1c2ccccc2Sc2ccccc21 (stereo not drawn),-12.9
10,COc1ccc(CCNC(=O)Cc2cccc(C(F)(F)F)c2)cc1OC,5.75
11,COc1ccc(NC(=O)CCCn2c(=O)c3sccc3n(Cc3ccccc3)c2=O)cc1,-20.8
12,CCCCN(C)C(=O)c1cc2cc3cc(OC)ccc3nc2o1,-30.8
13,O=S(=O)(c1ccccc1)c1nc(-c2cccs2)oc1NCc1cccnc1,-50.5
14,Cc1ccc(S(=O)(=O)N2CCCC2CNC(=O)C(=O)NC2CCCC2)cc1 (stereo not drawn),-40.3
15,Cn1cc(CNCc2ccc(-n3cccn3)cc2)c(-c2ccccc2F)n1,-62.2
16,Cc1cc(S(=O)(=O)Nc2cccc(C(=O)O)c2)c(C)c(S(=O)(=O)c2ccc(Cl)cc2)c1,18.8
17,Cc1cc2oc(=O)cc(CN3CCOCC3)c2cc1O,-22.6
18,CC(NC(=O)C1CCC(=O)N1Cc1ccccc1Cl)c1ccccc1 (stereo not drawn),12.8
19,O=C(CNC(=O)c1ccccc1)OCc1nnc(-c2ccc(Cl)cc2)o1,-10.4
20,CSc1ccc(CNCC2CCCO2)cc1.Cl (stereo not drawn),2.99
